Molecules are shown by their SMILES. Results filed as inconclusive are left out. A call without a number means that no potency is given here. The source made the active and inactive calls. Calls follow the shape of the dose curve; as a rule, active = well fitted inhibition curve with a large enough effect; inconclusive = small, poorly fitted or top-dose-only effect; inactive = flat fitted curve, though single readings scatter.

Sequence of Calcium and integrin-binding protein 1 (Homo sapiens) (Q99828 whole entry, looked up): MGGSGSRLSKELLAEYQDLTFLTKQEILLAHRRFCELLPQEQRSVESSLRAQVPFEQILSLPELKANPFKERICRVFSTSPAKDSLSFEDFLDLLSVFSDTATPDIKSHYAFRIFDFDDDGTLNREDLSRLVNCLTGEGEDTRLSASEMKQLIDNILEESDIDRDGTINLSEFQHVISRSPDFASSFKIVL

This assay has as its target Calcium and integrin-binding protein 1 (Homo sapiens) (UniProt Q99828). The experiment in a line: Primary qHTS for Identification of Calcium Integrin Binding Protein 1 (CIB1) Competitor (AID 1508620). Also: top concentration of the series differs between compounds. As to conditions: CIB1-GST / FITC-alphaIIb peptide fluorescence polarization; series mostly up to 114 µM. In outline:
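Fluorescence polarization competition: GST-tagged CIB1 (1 uM final) preincubated with compound 15 min at room temperature, then FITC-labelled alphaIIb peptide (100 nM final) added. After 15 min at room temperature, polarization read at Ex 480/Em 540.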
Take `O=C(NCc1ccc(F)cc1)n1cc(P(=S)(c2ccccc2)c2ccccc2)c2ccccc21`: the Potency result is “inactive”. For the compound `Cc1ccc(C[C@H](C(=O)O)N2C(=O)c3ccc(C(=O)O)cc3C2=O)c(C)c1`, the Potency entry was “inactive”. Consider `Fc1cccc(CNc2ncnc3ccc(-c4ccccc4Cl)cc23)c1`, for which the Potency entry is “inactive”. The same measure for `Cc1ccc(OCCn2c(CCNC(=O)/C=C/c3cccc(Br)c3)nc3ccccc32)cc1`: “inactive”.

Turning to `O=S(=O)(c1ccc2c(c1)OCCO2)N1C[C@@H]2C[C@H]1CN2S(=O)(=O)c1c(F)cccc1F`, the Potency entry was “inactive”.

As for `O=S(=O)(c1ccc2c(c1)OCCO2)N1CCN(S(=O)(=O)c2cccs2)CC1`, the Potency result is “inactive”.

As to `O=C(Nc1nnc(-c2ccncc2)s1)Oc1ccc2ccccc2c1`, the Potency entry is “inactive”.

For the compound `O=C(Nc1ccc2ccccc2c1)Nc1nnc(Br)s1`, the Potency entry is “inactive”. The same measure for `O=C1c2ccccc2C(=O)N1c1cccc2ncccc12`: “inactive”; for `O=S1(=O)N=C(Sc2ccc3c(c2)OCCO3)c2ccccc21`: “inactive”. `CC(=O)Nc1sc2c(c1-c1ccccc1)CCN(C(=O)OC(C)(C)C)C2`: the Potency result is “inactive”. As to `Cc1ccc(OCCn2c(CCNC(=O)c3ccccc3)nc3ccccc32)cc1`, the Potency result was “inactive”.

In the case of `Cc1cc(N[S+](=O)([O-])c2cc3c(cc2Cl)CCC(=O)N3)ccc1Br`, the Potency entry was “inactive”. Then `CC(=O)Nc1cccc(OC2=NS(=O)(=O)c3ccccc32)c1`, with “inactive”; and `N[C@@H](Cc1ccccc1)C(=O)Nc1ccc(Cl)cc1C(=O)c1ccc[nH]1`, with “inactive”; and `O=S(=O)(c1cccc(-c2n[nH]c(=S)n2-c2ccccc2)c1)N1CCCC1`, with “inactive”.

`Cc1cc(C)c(C)c(S(=O)(=O)N2CCN(S(=O)(=O)c3ccc4c(c3)OCCO4)CC2)c1C`: the Potency result is “inactive”. Then `Fc1cc(Nc2nc(-c3ccncc3)nc3ccccc23)ccc1-c1cccc(OC(F)F)c1`, with “inactive”; and `O=S(=O)(NCC1CCC(NS(=O)(=O)c2c(F)cccc2F)CC1)c1ccc2c(c1)OCCO2` (stereo not given), with “inactive”; and `COCCN1C(=O)c2ccccc2NC1c1ccc(OC)c(COc2c(C)cc(NC(C)=O)cc2C)c1` (stereo not given), with “inactive”. `CCC(=O)Nc1ccc(OCc2cc(C3Nc4ccccc4C(=O)N3Cc3ccccc3)ccc2OC)cc1` (stereo not given): the Potency result is “inactive”. Regarding `O=[S+]([O-])(c1ccc2c(c1)OCCO2)N1CCN([S+](=O)([O-])c2c(F)cc(Br)cc2F)CC1`, the Potency entry is “inactive”. Then `O=C(Nc1cccc2nn(-c3ccc(F)cc3)cc12)c1ccccn1`, with “inactive”; and `Cc1ccc(NS(=O)(=O)c2cccc(C(=O)O)c2)cc1C`, with “inactive”; and `O=S(=O)(c1ccc2c(c1)OCCO2)N1CCN(S(=O)(=O)c2ccc3nc(Cl)c(Cl)nc3c2)CC1`, with “inactive”. Then `Cc1cc2c(s1)c1cnn(Cc3ccc(C(F)(F)F)cc3F)c(=O)c1n2C`, with “inactive”; and `O=C1CCCC2=C1C(c1c(Cl)cccc1Cl)N=C(Nc1nc3ccccc3o1)N2` (stereo not given), with “inactive”; and `NC(=O)C1CCN(c2ncc(-c3cccc(F)c3)s2)CC1`, with “inactive”. Then `COc1ccc(C2Nc3ccccc3C(=O)N2Cc2ccccc2)cc1OCc1ccc(NC(C)=O)cc1` (stereo not given), with “inactive”; and `S=C(NCCCc1cnc[nH]1)NCCCN(Cc1ccc(Cl)cc1)c1ccc(Br)cn1`, with “inactive”; and `O=C(OCC#CCSc1nnc(-c2cccs2)o1)c1ccc(F)cc1`, with “inactive”.

`CN(C)c1ccc(C(=O)OCC#CCSc2nnc(-c3cccc4ccccc34)o2)cc1`: the Potency entry was “inactive”. The same measure for `CN(CCc1cccs1)c1ncnc2ccc(-c3ccc4c(c3)OCO4)cc12`: “inactive”; for `Fc1cc(F)cc(Nc2nc(Cl)nc(NC3CCCC3)n2)c1`: “inactive”. Turning to `Cn1ncc(-c2nnc(-c3ccccc3)n2CCCn2ccnc2)c1N`, the Potency result was “inactive”. The same measure for `Cc1ccc(NS(=O)(=O)c2ccc3c(c2)CCC(=O)N3)cc1`: “inactive”; for `CC(C)CN1CCN(C(=O)COC(=O)c2ccc(S(C)(=O)=O)c([N+](=O)[O-])c2)CC1`: “inactive”. For the compound `Cc1ccc(CNc2ncnc3ccc(-c4ccoc4)cc23)o1`, the Potency result is “inactive”. The same measure for `Cc1cc(C=CC#N)cc(C)c1Nc1nc(Nc2ccc3c(c2)CCC3)c2[nH]cnc2n1`: “inactive”. The same measure for `O=[S+]([O-])(c1ccc2c(c1)OCCO2)N1CCN([S+](=O)([O-])c2ccc(F)cc2Cl)CC1`: “inactive”.

Source of the values: PubChem BioAssay (NCATS).
